CD11b adhes enh = enhancers of CD11b/CD18 adhesion to fibrinogen, primary screen, K562 cells, luminescence. Integrin beta-2 (Homo sapiens) + Integrin alpha-M (Homo sapiens), P05107+P11215. ATPlite luminescence. activation, % at 10 µM. 0.07% of 93,000 active. AID 1499, 2009;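 active = 10 µM primary screen giving 50% or more activity, confirmed by 40% or more on retest at that dose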
Target sequence (P05107 whole entry, looked up, other chains not shown): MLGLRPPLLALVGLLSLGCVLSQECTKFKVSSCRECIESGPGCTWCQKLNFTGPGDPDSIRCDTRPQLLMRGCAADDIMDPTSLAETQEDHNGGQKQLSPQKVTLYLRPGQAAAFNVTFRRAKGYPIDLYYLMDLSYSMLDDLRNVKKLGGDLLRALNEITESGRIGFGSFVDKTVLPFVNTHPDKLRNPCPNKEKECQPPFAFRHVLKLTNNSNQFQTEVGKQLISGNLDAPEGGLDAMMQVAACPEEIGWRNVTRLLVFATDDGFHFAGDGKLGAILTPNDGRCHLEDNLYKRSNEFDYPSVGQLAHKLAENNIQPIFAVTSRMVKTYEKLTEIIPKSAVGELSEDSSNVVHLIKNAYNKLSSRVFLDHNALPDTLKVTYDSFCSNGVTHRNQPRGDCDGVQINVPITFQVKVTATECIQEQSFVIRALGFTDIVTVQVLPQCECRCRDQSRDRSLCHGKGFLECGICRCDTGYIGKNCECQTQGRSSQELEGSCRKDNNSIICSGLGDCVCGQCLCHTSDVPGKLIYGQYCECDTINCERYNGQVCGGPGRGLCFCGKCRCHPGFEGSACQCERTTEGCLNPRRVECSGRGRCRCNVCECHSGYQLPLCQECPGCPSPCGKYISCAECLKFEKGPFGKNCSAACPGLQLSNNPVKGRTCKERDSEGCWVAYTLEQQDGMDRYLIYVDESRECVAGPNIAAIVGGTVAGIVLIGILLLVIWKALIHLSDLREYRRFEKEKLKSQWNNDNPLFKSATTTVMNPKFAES
MRP-1 activ = H69AR viability gain despite doxorubicin, primary screen, MRP-1 activator project, H69AR cells, CellTiter-Glo; viability rescue; viability increase, % at 10 µM; 0.61% of 140,000 active; AID 799, 2007;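 active = viability gain under doxorubicin at or above a set limit, the compound median plus 3 SD, cut at about 4.7% in these data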;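 also: MRP-1 overexpressing cells given doxorubicin 25 µM after compound pretreatment; 18-22 h compound pretreatment then 72 h with doxorubicin before readout; 0% = doxorubicin-only wells and 100% = vehicle-treated cells without doxorubicin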
Phagocyt inh = inhibitors of macrophage phagocytosis, primary screen, imaging, J774A.1 cells, IgG beads; J774A.1 macrophage IgG-bead phagocytosis; inhibition, % at 5 µM; 0.07% of 110,000 active;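 active = inhibition above the mean of the plate negative controls plus 5 SD, cut at about 13% in these data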;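 also: phagocytic index as fraction of beads internalized from green versus red external bead signal; plate controls were DMSO negative control for no effect and cytochalasin-D positive control for full effect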
MRP reversal = reversal of MRP1-mediated doxorubicin resistance, primary screen, H69AR cells, doxorubicin co-treatment; H69AR cells + 2 uM doxorubicin, CellTiter-Glo, 72 h; 0.04% of 85,000 active; differential viability (reversal), % at 10 µM;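 active = viability drop by adding the cancer drug above about 55%, with treated viability meeting a 40% cutoff, limit read from the data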;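 also: viability without doxorubicin minus viability with 2 µM doxorubicin for each compound; larger differential means the compound sensitizes cells more to doxorubicin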
Mac1 fbg inh = inhibitors of CD11b/CD18 adhesion to fibrinogen, primary screen, K562 cells, luminescence | ATPlite luminescence; Mn2+ added to activate the integrin | inhibition, % at 10 µM | 0.54% of 93,000 active | AID 1497, 2009;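 active = primary inhibition of 50% or more at 10 µM, then 40% or more on retest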
SDO1 yeast rescue = growth rescue of sdo1-depleted yeast, primary screen, S. cerevisiae, bone marrow failure model; S. cerevisiae sdo1-depleted JHY4D growth rescue, OD600 30 h; active compounds read high; pdr5 snq2 efflux-pump mutant strain; z-score at 10 µM; 0.21% of 140,000 active; AID 817, 2007;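 active = z-score above 3 at both the 24 hr and the 30 hr optical density reads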;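 also: z-score against mean and SD of all compound wells on the same plate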
SDO1 rescue DR = SDO1-depleted yeast growth rescue, concentration-response, diseases of bone marrow failure, JHY4D, OD600; shares compounds with SDO1 yeast rescue; S. cerevisiae JHY4D (SDO1-depleted) growth rescue, 30 h; active compounds read high; efflux-deficient strain, SNQ2 and PDR5 mutated; OD recovery (test concentration not listed); 44% of 440 active; AID 949, 2007;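 active = yeast growth recovered at 30 hours, either rising with dose fitted slope above 0.001 or with average optical density gain above 0.07, some results past the limit were not filed as active; inactive = growth falling with dose or no effect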;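 also: gain in OD600 from 0 h to 30 h averaged across all seven doses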
Numbers without * were called inactive; / = no result shown; + = active, no number; [ ] = remark or other dose. In the library only some 1.3% were active in any assay of this set; here they are far more common.

SMILES	CD11b adhes enh	MRP-1 activ	Phagocyt inh	MRP reversal	Mac1 fbg inh	SDO1 yeast rescue	others
CCOC(=O)c1cc(CC)sc1/N=C/c1c(O)[nH]c(=S)[nH]c1=O	/	-3	-1	/	/	14*	SDO1 rescue DR=0.069
CC1=C(/C=C/c2ccccc2)CCN(C)C1	-3	-2	1	/	-1	1.2
O=C(COc1ccc(Cl)cc1)N1CCN(Cc2ccccc2)CC1	-3	6.5*	0	6	10	-0.85
CN(C)c1ccc(NC(=O)CN2C(=O)CN=C(c3ccccc3)c3cc(Cl)ccc32)cc1	2	6.8*	0	3	-8	-1.5
CCN(CC)S(=O)(=O)c1ccc(NN=C(C#N)C#N)cc1	/	5.6*	-3	/	/	1
N#Cc1cc2c(nc1SCC(=O)Nc1cc(Cl)ccc1Cl)C1CCN2CC1	/	-4	/	1	/	-1
Cc1ccc(N2C(=O)NC(=O)/C(=C\c3ccsc3)C2=O)cc1C	0	5.5*	-1	/	-4	0.47
O=P(/C(=N/O)N1CCOCC1)(N1CCOCC1)N1CCOCC1	-2	0	0	-3	-8	0.26
CC(=NCCN1CCCCC1)c1c(O)n(-c2ccc(Cl)cc2)c(=O)[nH]c1=O	-3	0	1	-15	-1	0.71
Cc1ccc(NC(=O)CN2C(=O)CN=C(c3ccccc3)c3cc(Cl)ccc32)cc1	-1	0	0	2	-8	-2.3
O=S(=O)(c1ccc(Cl)cc1)N1CC1c1ccccc1 (centres undefined)	/	-1	-11	/	/	0.35
O=c1c2ccccc2nc(-c2cccs2)n1-c1ccccc1	/	-3	/	/	/	-1.7
CCn1nc(-c2cccs2)nc2c(=O)n(C)c(=O)nc1-2	-1	-1	-2	/	63*	-2.6
O=C(c1cccn2c(=O)c3cc(Br)ccc3nc12)N1CCC2(CC1)OCCO2	3	4.8*	0	6	-10	0.14
CCC(CC)C(=O)NC1CCSC1=O (centres undefined)	-2	-4	-3	-1	-1	0.65
Cc1ccc(N2C(=O)NC(=O)/C(=C/c3cnc(-c4ccccc4)nc3)C2=O)cc1C	/	-1	-4	/	/	0.22
CCN1/C(=C\C=C\C2=[N+](CC)c3ccccc3C2(C)C)C(C)(C)c2ccccc21	-6	-5	+[artifact]	0	97*	-2.2
COc1ccc(N2C(=O)CC(N3CCC(n4c(=O)[nH]c5ccccc54)CC3)C2=O)cc1 (centres undefined)	-4	5.5*	-1	-10	-31	1.5
CCC(=NCCc1c[nH]c2ccccc12)c1c(O)n(C)c(=O)n(C)c1=O	-5	-1	0	-14	79*	-0.52
CC(C)OP(=O)(OC(C)C)C(O)c1ccccc1F (centres undefined)	4	1	-7	/	6	0.12
